42 sequences from article PMC7819943, “Rice protein-binding microarrays: a tool to detect cis-acting elements near promoter regions in rice” can be followed below.

Over roughly 68,000 sequences, “fluorescence intensity (a.u.)” has its median near 9,100; the highest 2% begin near 16,000. The sample as a whole holds a higher share of the highest values than the screen did.

Chain of OsWRKY34 (Q0JBA9 entry or part of it): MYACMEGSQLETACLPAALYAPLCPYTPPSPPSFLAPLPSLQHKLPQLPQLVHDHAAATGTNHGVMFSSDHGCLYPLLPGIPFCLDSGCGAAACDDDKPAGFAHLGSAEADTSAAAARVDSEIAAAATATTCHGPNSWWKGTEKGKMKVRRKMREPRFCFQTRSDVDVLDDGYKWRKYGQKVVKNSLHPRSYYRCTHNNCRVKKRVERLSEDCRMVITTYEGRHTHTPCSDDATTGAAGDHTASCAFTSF

The assay has as its target OsWRKY34 (Oryza sativa, UniProt Q0JBA9 1-250). Nature of the assay: protein-binding microarray (RPBM); PBS, 2% BSA, 51.3 ng/ul salmon testes DNA, 50 uM zinc acetate, 200 nM TF, 25 C, 1 h; high values mean tight binding. The settings on record: protein: recombinant; tags: N-terminal polyhistidine and DsRed monomer fusion (pET32a); label: CyDye5-dUTP incorporated in the synthesized complementary strand; 3' TTTTT single-stranded linker to array surface; dsDNA, one strand shown. Summed up:
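In PBS with 2% BSA, salmon testes DNA and 50 µM zinc acetate, 200 nM protein was incubated on a custom Agilent array at 25 °C for 1 h and then washed off. The array had been made double-stranded by primer extension with Cy5-dUTP and blocked with 2% BSA. The proteins were transcription factors fused N-terminally to polyhistidine and DsRed, expressed in E. coli BL21-CodonPlus and purified on Ni–NTA. The binding signal is per-feature fluorescence intensity (arbitrary units) from an Axon 4000B scanner.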
Take “TCCTATGTTTTTCCTGCGGTCCAATCAAACGGTCATTCTTCGGAGTCACCTAGTGCAG”: the binding signal was 12300 fluorescence intensity (a.u.). As for “GCGTGTTTTTCTACCCGATCGACCTTCTGATTTTGGCTATCGGAGTCACCTAGTGCAG”, the binding signal was 11100 fluorescence intensity (a.u.). In the case of “CCACCAGCGATTTGGCCCGATCTCATCCCACCAGCGATTTCGGAGTCACCTAGTGCAG”, the binding signal was 8430 fluorescence intensity (a.u.). As to “CACAGCTTCTTAATTACTCCACCTTAATTAATCGATTAATCGGAGTCACCTAGTGCAG”, the binding signal was 8680 fluorescence intensity (a.u.). Turning to “TGATCGCTCGCCGCCGCGGCCGCTCTCCCGCCGGCGCCGCCGGAGTCACCTAGTGCAG”, the binding signal was 9560 fluorescence intensity (a.u.). “TATATATATATATATATATATATATCTGATGCTCTCTTGCCGGAGTCACCTAGTGCAG”: the binding signal is 31700 fluorescence intensity (a.u.).

In the case of “CTCTCTCTCTCTCTCTCTCTCTCTCTCTTCGCCGCGCGGCCGGAGTCACCTAGTGCAG”, the binding signal was 18300 fluorescence intensity (a.u.). In the case of “ATGCCGCTCTATCTCTCTCTCTCTCTCTCTCTCTCTCTCTCGGAGTCACCTAGTGCAG”, the binding signal was 9760 fluorescence intensity (a.u.). To “CACCGGTTCTTCGCCTTCGTCACCGTCGCCGGCGGCGCCACGGAGTCACCTAGTGCAG” belongs 8450 fluorescence intensity (a.u.); to “GGGCGGTTCTTCTTCTTCGTCTTCGTCTTGGCGCCGGTCGCGGAGTCACCTAGTGCAG”, 17200 fluorescence intensity (a.u.). To “CCCACACCACCTCGCCCAATTAAACCCTCACCCATTCTTTCGGAGTCACCTAGTGCAG” belongs 9140 fluorescence intensity (a.u.). On to “AAATTAACCACACTCGCGCCGCCATTCTCTTCTTCTTCTTCGGAGTCACCTAGTGCAG”, for which the binding signal was 20600 fluorescence intensity (a.u.).

As to “CTCCACTGCTCTGATGCTCTCTCTCTCTCTCTCTTCACGCCGGAGTCACCTAGTGCAG”, the binding signal was 10800 fluorescence intensity (a.u.).

In the case of “GTTGGGGTTCGTCGTCTTGGTCTTGGGTCTTCTTCGTCCCCGGAGTCACCTAGTGCAG”, the binding signal is 11600 fluorescence intensity (a.u.). In the case of “CCACGCCACGCGCCGCTCTCACTCGGTCACTCTCACTCTTCGGAGTCACCTAGTGCAG”, the binding signal is 9750 fluorescence intensity (a.u.). To “CGCCGCCGCCGCCGCCGCCGCGCTCGCTCGCTCGCTTCTTCGGAGTCACCTAGTGCAG” belongs 10200 fluorescence intensity (a.u.); to “TAGCAACTCCGTTCTTTTTCTTCTTTTCTCTCACTCACTCCGGAGTCACCTAGTGCAG”, 8360 fluorescence intensity (a.u.); to “CTCTTATAACCACTTCTTTTTAAATCATTTGTTTATATGTCGGAGTCACCTAGTGCAG”, 10200 fluorescence intensity (a.u.).

Regarding “TGGTCTGGCAGTTTTTGAGACGGGGAGTTGACTCAGATATCGGAGTCACCTAGTGCAG”, the binding signal is 9260 fluorescence intensity (a.u.).

In the case of “AGGCTCTATTGGTTTCTCCTCTGTACATACAGTAGTAGTCCGGAGTCACCTAGTGCAG”, the binding signal was 8640 fluorescence intensity (a.u.). To “TTCTACACTCTCTTGATCAGCTCTCACCACTATGTACACTCGGAGTCACCTAGTGCAG” belongs 8860 fluorescence intensity (a.u.); to “TTTTTTTCGGTCTCAATATTTTTTTTTCTCACGTCTTTCGCGGAGTCACCTAGTGCAG”, 10800 fluorescence intensity (a.u.). To “CCTTGACCGTTCCCAGAAAGGTTGACCGTTGTCCGTCACTCGGAGTCACCTAGTGCAG” belongs 9240 fluorescence intensity (a.u.); to “TACCACCACTGTTCGTTTCGTTTGTTGGGTTTCGGTCATCCGGAGTCACCTAGTGCAG”, 8360 fluorescence intensity (a.u.); to “CGTCGCCGCCGCCGGCGTCTTCTCCACCTCCTCCGCGCCGCGGAGTCACCTAGTGCAG”, 8030 fluorescence intensity (a.u.). To “TTTGGATTGGGTTTGGTGGTTGGGTGGGAGGGAGGGAGCTCGGAGTCACCTAGTGCAG” belongs 28600 fluorescence intensity (a.u.); to “GGTGGGTGGGCATTTGCAACAAAATAACTTACGGGGTGGACGGAGTCACCTAGTGCAG”, 17000 fluorescence intensity (a.u.). “ACTTTATTGTTTTTCTTCTTATTTTATTTCTCTGTTCTTTCGGAGTCACCTAGTGCAG”: the binding signal was 10300 fluorescence intensity (a.u.).

Turning to “CAAATTACTTCCTTTTCAAAATCTAGGATACCGTTGACTTCGGAGTCACCTAGTGCAG”, the binding signal is 9460 fluorescence intensity (a.u.).

For the sequence “GAAGGTTGCTGTTGCTTGTTGTTGGTAGTGTCTTGTGTGCCGGAGTCACCTAGTGCAG”, the binding signal is 9090 fluorescence intensity (a.u.). As to “TTTGACACCGTTGATTTTTTAATATGTGTTTGACCATTCGCGGAGTCACCTAGTGCAG”, the binding signal was 9260 fluorescence intensity (a.u.). With “CACACATAAACTTTTAACTTTTTTATCACATCGTTTTAATCGGAGTCACCTAGTGCAG”, the binding signal was 8490 fluorescence intensity (a.u.).

Regarding “TGAGACAAAGCACATTCTACCCAAGGCCAGTTGCACCAACCGGAGTCACCTAGTGCAG”, the binding signal is 8080 fluorescence intensity (a.u.).

With “GGGATGGATGTGCTGGGTTGGTGGCTGGTTGGCTGGCCGGCGGAGTCACCTAGTGCAG”, the binding signal was 11000 fluorescence intensity (a.u.). Regarding “TTTGTACCCGTTTTCTACTTTTTTTGTTTCATATTATTAACGGAGTCACCTAGTGCAG”, the binding signal was 10900 fluorescence intensity (a.u.). On to “TGTTTTGTGGGGAGGGGTGTACATATACAACTTAGTACTCCGGAGTCACCTAGTGCAG”, for which the binding signal was 20300 fluorescence intensity (a.u.). To “AAACTGCCAGCTTTCTGCATCTCTCCGCCCTCATGATGCGCGGAGTCACCTAGTGCAG” belongs 9490 fluorescence intensity (a.u.); to “TTCACGTTCAATGTTTGACCGTTCGTCTTATTTGAAAATTCGGAGTCACCTAGTGCAG”, 8550 fluorescence intensity (a.u.). In the case of “ACTTTCTTTTTGGGCCTGAAACCACGACGGCCCTTTGTTCCGGAGTCACCTAGTGCAG”, the binding signal was 8760 fluorescence intensity (a.u.). Regarding “GAGGACTGGGCGAAGGGGTGGAAGAAAATGTGGTTGTCGACGGAGTCACCTAGTGCAG”, the binding signal was 8580 fluorescence intensity (a.u.). To “GGGGAGGCGAGGCGGCGAGGTTATAAAAACGGTGGGGTGGCGGAGTCACCTAGTGCAG” belongs 12200 fluorescence intensity (a.u.); to “AGCCAACCACACACAATGAACCATACCACAGTTACCACAGCGGAGTCACCTAGTGCAG”, 10100 fluorescence intensity (a.u.).
